# Test results reported in the supplement of paper PMC7335073.
# Over roughly 4,100 sequences, “relative CpG methylation activity (normalised to average over all NNNCGNNN flanks)” has its median near 0.94; the highest 2% begin near 1.9. What follows is part of a selection rich in the highest values, with near analogues and random picks from the rest.
# Molecular target: DNMT3B catalytic domain (mouse) (UniProt O88509)
# Assay: relative CpG methylation activity (normalised to average over all NNNCGNNN flanks) (relative (1 = mean)); higher = more methylation of the central CpG
# Conditions: system: in vitro, murine catalytic domain; CpG state: hemimethylated substrate pool; residues: 558-859
# Method: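 Deep enzymology: a pool of dsDNA substrates with a central CpG flanked by 10 random nucleotides on each side was methylated by the murine DNMT3A or DNMT3B catalytic domain (0.8 mM SAM, 37 °C, 60 min). Methylation was then read out by hairpin ligation, bisulfite conversion and NGS. Values are the average methylation of each NNNCGNNN context (±3 flanks; the outer flanks are random and averaged over), normalised to the overall mean, so 1 = average activity.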
# Sequence of DNMT3B catalytic domain (mouse) (O88509 558-859): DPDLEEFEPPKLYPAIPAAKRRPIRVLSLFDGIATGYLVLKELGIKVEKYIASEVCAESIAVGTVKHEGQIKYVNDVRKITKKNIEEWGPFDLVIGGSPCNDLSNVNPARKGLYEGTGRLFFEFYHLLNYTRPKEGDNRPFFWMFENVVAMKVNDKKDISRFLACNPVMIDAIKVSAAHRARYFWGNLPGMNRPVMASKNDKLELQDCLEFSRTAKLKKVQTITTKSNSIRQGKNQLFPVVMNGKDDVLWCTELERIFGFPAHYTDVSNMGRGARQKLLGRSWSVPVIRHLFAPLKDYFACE
row,Sequence,relative CpG methylation activity
1,TTACGATA,1.94
2,ACGCGCGA,0.411
3,TTACGGTA,2.02
4,GTTCGTAC,1.18
5,CTCCGGTC,1.8
6,CTTCGAAC,1.98
7,CTACGACG,1.81
8,CTTCGGGC,2.18
9,TTTCGGCC,1.65
10,ATACGCCC,1.69
11,TTACGGGT,1.83
12,TTCCGAGT,1.83
13,TATCGGAT,1.18
14,TTACGGCC,1.97
15,ACGCGTAG,0.632
16,ACACGGGC,1.54
17,CCACGGCT,1.89
18,GTACGGGA,1.73
19,TACCGCTG,0.389
20,ATTCGGGC,1.72
21,TGTCGCCC,0.734
22,AATCGTTC,0.607
23,CGGCGAAG,0.694
24,TCTCGGCC,1.96
25,AAGCGTTT,0.413

row,Sequence,relative CpG methylation activity
1,ATTCGTTC,0.876
2,TGACGAGT,1.21
3,GATCGTTG,0.455
4,TCACGACC,1.17
5,ACACGATA,1.75
6,TTACGTAT,1.19
7,AGTCGGGT,1.16
8,ACCCGAGC,1.75
9,ATACGATA,2.03
10,AAACGGCC,1.76
11,TGGCGTGT,0.0208
12,ATACGAGA,1.82
13,ATTCGGCG,1.77
14,CTTCGGCA,1.97
15,GTACGGTG,1.48
16,CACCGCGT,0.402
17,CTTCGGGT,1.33
18,GTACGGTC,1.87
19,GTACGCGT,1.4
20,AGTCGGTG,0.863
21,CTACGAGG,1.68
22,TTACGGGC,2.03
23,ACCCGATT,1.41
24,GTACGGCC,1.9
25,CAACGCGA,0.965

row,Sequence,relative CpG methylation activity
1,CCACGGGA,1.42
2,GAACGAGA,1.76
3,GCACGCTG,0.98
4,ATCCGCCG,0.929
5,CTACGAGT,1.96
6,CCCCGAGA,1.68
7,TTCCGGTA,1.33
8,ACCCGGAT,0.954
9,CCCCGAGC,1.93
10,GCACGGCC,1.77
11,GTACGGCT,1.56
12,CTACGATA,1.97
13,CTCCGAGC,2.06
14,CCCCGGCC,1.77
15,CTACGGGA,1.91
16,TCCCGGCG,1.87
17,ATCCGTCC,1.35
18,TTACGGTT,1.85
19,ATGCGGAC,0.76
20,TAACGAGA,1.72
21,TACCGCTA,0.483
22,CGACGGCG,1.93
23,TCTCGGCT,1.8
24,ATCCGAGT,1.37
25,GTCCGGGC,1.53

row,Sequence,relative CpG methylation activity
1,ATACGGTC,1.68
2,TACCGCGG,0.374
3,TATCGAGG,1.5
4,CATCGGCT,1.78
5,CTCCGCGT,0.717
6,CAACGAGA,1.94
7,GGCCGTGG,0.0382
8,TCACGAGA,1.96
9,TTTCGATC,1.95
10,CTACGAAC,1.91
11,TTACGTTG,1.29
12,TCCCGAGG,1.3
13,AGCCGAAA,0.798
14,ATACGGCA,2.11
15,TTACGGAA,1.64
16,ATACGAGG,1.72
17,TTCCGGCC,1.67
18,TTCCGGCT,1.61
19,CTTCGAGA,1.95
20,CACCGGCC,1.34
21,ACGCGATT,1.09
22,TTACGGCA,2.04
23,ATTCGCGC,0.947
24,TTCCGGTT,2.2
25,ACACGATC,1.75

row,Sequence,relative CpG methylation activity
1,TTCCGAAT,1.58
2,GAACGGCC,1.81
3,GTACGACT,1.46
4,CGACGTAA,0.604
5,ATTCGGCT,1.69
6,GACCGCAA,0.281
7,TTACGAAA,1.78
8,AGTCGGCT,1.79
9,ATACGGCC,2.01
10,TTTCGGGT,2.02
11,TGACGGAT,0.829
12,CTACGGTT,1.76
13,CTTCGGCG,1.67
14,TTACGGAC,1.85
15,AAACGCGG,1.24
16,GGCCGACT,0.91
17,TCACGGCG,1.89
18,AGACGGCC,1.71
19,CTCCGGGC,2.05
20,TTACGATT,2.01
21,GTACGAGT,1.48
22,GTGCGTCA,0.799
23,TATCGGCA,1.95
24,CTACGGAC,1.64
25,TAACGATA,1.81

row,Sequence,relative CpG methylation activity
1,CAGCGGTG,0.603
2,GTACGATT,1.75
3,GCGCGCCA,0.631
4,TTCCGAAC,1.89
5,TTACGAAT,1.76
6,TTTCGGCA,1.69
7,GACCGTCT,0.495
8,CGACGGCC,1.46
9,TGCCGGGG,0.469
10,TTACGCCG,1.59
11,AAACGGCT,1.82
12,CTTCGAGG,1.65
13,ATACGGGA,1.66
14,TTACGGGG,2
15,CTACGGAA,1.68
16,TCCCGGCA,1.62
17,ATCCGAGA,1.4
18,TCGCGGAC,0.818
19,GGCCGAGC,1.53
20,TAGCGCCC,0.741
21,TTGCGGCT,1.95
22,CTACGGCC,1.96
23,ACACGGCG,1.6
24,TTCCGGTC,2.04
25,TTCCGAGG,1.42

row,Sequence,relative CpG methylation activity
1,CGCCGTAC,0.561
2,GTACGGAC,1.51
3,CATCGATC,1.81
4,GAACGTGC,1.03
5,TTACGAGA,1.84
6,AAACGCGC,1.46
7,CAACGGGG,1.39
8,CACCGGGT,1.06
9,TCCCGTTA,0.532
10,CAGCGACC,0.972
11,GCTCGCCC,0.844
12,AGGCGCGA,0.281
13,CAACGGCT,1.92
14,TATCGCAG,0.473
15,TTGCGGCC,1.43
16,CTACGGCT,2.28
17,AGTCGGAT,0.542
18,ACACGCTG,1.11
19,AGGCGATC,1.05
20,TGACGGCG,1.63
21,GTGCGCGT,0.649
22,CTCCGAGA,1.73
23,CCCCGGCT,2.05
24,GAACGGCG,1.53
25,CTACGGCA,2.23
